High-throughput results: PubChem BioAssay, National Center for Advancing Translational Sciences (NCATS)
HCV inh = inhibitors of hepatitis C virus infection; Potency, µM (series often up to 41.8 µM), for inactives: at the highest dose activity change, negative = inhibition, hits mostly inhibitors; AID 651820; Huh7.5.1 HCVcc-Cre infection, luciferase reporter, 44 h; actives 3.4% (n = 340,000); active means well fitted inhibition curve with a large enough effect; inconclusive means small, poorly fitted or top-dose-only effect, or another doubt; inactive means no such curve, though single readings can be large or run the other way; further: potency means the concentration at half of the fitted maximal effect
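Antiviral activity was scored by luciferase reporter output from cells infected with HCVcc-Cre (~0.5 moi) in presence of compound, 44 h infection period, cells seeded 1,000/well 4 h prior.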
Marburg entry inh = Marburg virus entry inhibition; Marburg virus pseudotyped entry inhibition, cell reporter; Potency, µM (top dose mostly 37.8 µM), for inactives: top-dose activity change, negative = inhibition, most hits filed as inhibitors; actives 1.8% (n = 300,000); calls by dose curve; tested in HEK293 cells; further: potency means the concentration at half of the fitted maximal effect
VACV mCherry inh = vaccinia inhibition (mCherry reporter). Potency, µM (doses to about 36.5 µM), without a hit: at the top dose activity change, negative = inhibition, most hits filed as inhibitors. AID 720579. Vaccinia virus mCherry reporter infection, fluorescence. actives 0.63% (n = 310,000); calls by dose curve; tested in A549 cells; further: potency means the concentration at half of the fitted maximal effect; nearly all actives have a fitted effect of over 35% in size
Vaccinia Venus = vaccinia inhibition (Venus reporter) | AID 720580 | Potency, µM (top dose mostly 36.5 µM), without a hit: top-dose activity change, negative = inhibition, hits mostly inhibitors | actives 0.46% (n = 330,000) | Vaccinia virus Venus reporter expression, fluorescence; calls by dose curve; tested in A549 cells; further: potency means the concentration at half of the fitted maximal effect; nearly all actives have a fitted effect of over 30% in size
Lassa entry inh = blocks Lassa virus binding to or entry into cells. Lassa virus pseudotype entry inhibition, cell reporter. Potency, µM (series often up to 37.9 µM), without a hit: at the highest dose activity change, negative = inhibition, actives largely listed as inhibitors. actives 1.2% (n = 300,000); calls by dose curve; tested in HEK293 cells; further: potency means the concentration at half of the fitted maximal effect; nearly all actives have a fitted effect of over 50% in size
HCMV inh = blocks human cytomegalovirus replication. activity change, negative = inhibition, % at 57.5 µM. actives 4.5% (n = 410,000). HFF cells, HCMV-luciferase reporter, 72 h; active compounds read low; in the data active means activity change below about -60%; inconclusive means no clear call, values can overlap the other calls; inactive means above about -39%
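Luciferase read-out from HCMV-luciferase-infected HFFs (MOI 1 PFU/cell) 72 h post infection at 37C; compounds added after 16 h cell attachment; activity normalized between buffer-only basal and Salinomycin (10uM) inhibitor controls.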
The depositor's hits bear a star; i = inactive; ? = inconclusive; nt = no result shown; [ ] = dose if it differs, or a comment. An excerpt weighted towards active compounds, which were near 7.8% of everything screened. On the % scale 0 is the no-effect control and ±100 the full control effect.

SMILES	HCV inh	Marburg entry inh	VACV mCherry inh	Vaccinia Venus	Lassa entry inh	HCMV inh
COc1ccc2[nH]cc(CCO)c2c1	nt	nt	i	-9.3%	nt	nt
COc1ccc2c(c1)c1c(c(=O)n(CCc3ccccc3)c(=O)n1Cc1cccc(Cl)c1)n2C	nt	nt	-6.6%	3.5%	12.8%[46.1 µM]	4.0
COC(=O)c1[nH]c2ccc(C)cc2c1NC(=O)CN1CCN(c2ccccc2)CC1	?	?	?	?	?	-64.5*
CCOC(=O)N1CCN(C(=O)c2cc(COc3ccc(F)cc3F)on2)CC1	-9.1%	?	-15.0%	-14.9%	2.4%	17.4
OC[C@H]1OC([S-])[C@H](O)[C@@H](O)[C@@H]1O.[Au+] (stereo partly drawn)	nt	nt	-14.6%	-0.5%	nt	nt
CCCSC1=NC2(CCN(C(=O)NC3CCCCC3)CC2)N=C1c1ccc(C)cc1	nt	nt	0.3%	7.0%	7.1%[46.1 µM]	0.2
CCOc1ccc2nc(Cl)c(C3CC(c4ccc(C)cc4)=NN3C(=O)CCC(=O)O)cc2c1 (stereo not drawn)	nt	6.3%[46.1 µM]	3.8%	0.5%	30.5%[46.1 µM]	6.2
COc1cc(NC(=O)c2cc([N+](=O)[O-])ccc2NC(=O)CN2CCN(c3ccccn3)CC2)cc(OC)c1	?	8.91µM*	-3.4%	-12.8%	?	-12.2
COc1ccc(-n2nc([N+](=O)[O-])c(=NCCc3ccc(OC)c(OC)c3)n2O)cc1	12.6µM*	?	-22.8%	-14.3%	?	?
COc1cccc(CSc2nnc(-c3ccncc3)n2N)c1	-2.0%	?	-5.0%	-3.9%	?	-68.5*
Fc1ccc(NC(=S)Nc2ccc3nccnc3c2)cc1	-22.6%	nt	-10.0%	-15.8%	nt	-28.6
Cc1occc1C(=O)N/N=C/C1=C(N2CCOCC2)C(=C/c2ccc(Cl)cc2Cl)/CC1	?	-23.1%	i	6.6%	-8.5%	-24.3
Cc1ccc(C(=O)Nc2ccc(F)c(S(=O)(=O)N3CCOCC3)c2)s1	?	nt	nt	nt	nt	-2.7
CN1CCN(C(=O)c2ccc3c(c2)NC(=O)/C(=C/c2ccccc2)S3)CC1	11.2µM*	nt	nt	nt	nt	-68.8*
Cc1nc2c3ccccc3n(CCN3CCCCC3)c2s1	-26.8%	-6.4%	nt	nt	nt	nt
C#CCOCCOCCOCCNc1nc(N2CCN(C(=O)CCCCCCCCCCNC(=O)Cn3cc(CCCCCN)nn3)CC2)nc(N2CCN(C(=O)CCCCCCCCCCNC(=O)[C@H]([C@@H](C)CC)n3cc(CCCCN=C(N)N)nn3)CC2)n1	?	nt	?	5.62µM*	nt	nt
COCc1cc([C@@H]2C[C@H]3CN(c4ccccc4)C(=O)[C@]34CCCN24)ccc1OC	7.5%	nt	-8.2%	-16.2%	nt	-94.0*
CCN(CC)C(=O)c1ncn(C)c1C(=O)N(CC)CC	11.1%	nt	-14.4%	-8.2%	nt	-66.4*
COc1ccc(-n2nc([N+](=O)[O-])c(=NCCc3ccc(C)cc3)n2O)cc1	0.3%	28.9%[46.1 µM]	-19.2%	-11.2%	-11.4%[46.1 µM]	0.0
OCC[C@@H]1C[C@H](O)[C@@H](O)[C@@]2(OCCc3cc(C(F)(F)F)ccc32)O1	nt	nt	nt	nt	nt	-2.5
C=C(Br)CO[C@@H]1C=C[C@@H](c2ccccc2)O[C@@H]1COC	nt	8.9%[14.2 µM]	nt	nt	nt	nt
COC(=O)C1=C(C)NC(=O)CC1c1ccccc1 (stereo not drawn)	2.7%	-2.4%	nt	-3.0%	8.9%	-0.2
c1ccc(-c2cc(-c3nc4ccccc4[nH]3)c3ccccc3n2)cc1	?	?	?	?	?	-94.2*
CCOC(=O)N1CCN(C(=O)CSc2nnc(-c3cccc(Cl)c3)o2)CC1	0.5%	nt	5.62µM*	?	nt	11.9
COCCn1c(C)cc(C(=O)COC(=O)c2c(C)nn(Cc3ccccc3)c2C)c1C	?	?	?	-20.9%	7.08µM*	-13.7
C=CCNc1nnc(Sc2ncccc2[N+](=O)[O-])s1	-17.5%	-15.8%[46.1 µM]	10µM*	?	-1.2%	?
O=C(Nc1ccc(Cc2ccncc2)cc1)C1CCC(N2C(=O)C3C4C=CC(C5CC45)C3C2=O)CC1 (stereo not drawn)	8.91µM*	?	nt	nt	?	-84.9*
N#CCOc1nc(N2CCCC2)nc(N2CCCC2)n1	?	2.6%	nt	nt	-12.6%	-23.7
